This is an account of results in PubChem BioAssay (NCATS).

Records with an inconclusive call do not appear. The source made the active and inactive calls. Calls follow the shape of the dose curve; as a rule, active = well fitted activation curve with a large enough effect in the main read-out, with a control signal flat (not every such curve was filed as active); inconclusive = small, poorly fitted or top-dose-only effect, or effect the other way, or a change in a side signal; inactive = flat fitted curve, though single readings scatter.

Chain of 3',5'-cyclic-AMP phosphodiesterase 4B (Homo sapiens) (Q07343 whole entry, looked up): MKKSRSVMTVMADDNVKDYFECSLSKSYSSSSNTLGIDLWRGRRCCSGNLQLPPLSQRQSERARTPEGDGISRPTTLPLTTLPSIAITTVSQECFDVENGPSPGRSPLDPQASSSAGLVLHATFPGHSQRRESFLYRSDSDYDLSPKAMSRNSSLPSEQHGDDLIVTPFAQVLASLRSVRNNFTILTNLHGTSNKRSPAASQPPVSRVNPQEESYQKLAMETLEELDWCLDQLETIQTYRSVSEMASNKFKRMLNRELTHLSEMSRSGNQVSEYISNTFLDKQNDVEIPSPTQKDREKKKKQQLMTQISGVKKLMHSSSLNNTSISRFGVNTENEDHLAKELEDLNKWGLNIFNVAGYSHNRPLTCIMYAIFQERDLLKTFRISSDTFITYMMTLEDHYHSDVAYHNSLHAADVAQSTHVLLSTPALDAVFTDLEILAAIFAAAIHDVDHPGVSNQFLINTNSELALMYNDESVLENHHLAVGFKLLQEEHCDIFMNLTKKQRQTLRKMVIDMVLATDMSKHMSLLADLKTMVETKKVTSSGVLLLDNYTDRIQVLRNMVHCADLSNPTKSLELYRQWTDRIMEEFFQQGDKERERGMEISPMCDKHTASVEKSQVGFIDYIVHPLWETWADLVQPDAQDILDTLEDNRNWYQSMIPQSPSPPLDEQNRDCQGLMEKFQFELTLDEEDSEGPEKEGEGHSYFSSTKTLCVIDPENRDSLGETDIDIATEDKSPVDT

The assay concerns the target 3',5'-cyclic-AMP phosphodiesterase 4B (Homo sapiens) (UniProt Q07343). The assay is described as follows: qHTS Assay for Inhibitors of PDE-IV (AID 607). The conditions noted are these: HEK293 ACTOne CNG channel cells, membrane potential fluorescence; series mostly up to 22.9 µM. The essentials: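 The readout is membrane depolarisation from a cAMP-sensing CNG channel, detected with a potential dye at ex 535/em 590. Cells were HEK293-derived (endogenous PDE-IV) at 1000 cells/well, titrated up to 22.9 uM final.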
Background: In qHTS, concentration-response curves come from the screen itself.
As for `O=C1c2ccccc2-c2n[nH]c3cccc1c23`, the outcome was inactive.
The entry for `Cc1c(OCC(F)(F)F)ccnc1CS(=O)c1nc2ccccc2[nH]1` (stereo not given) is “inactive”.
In the case of `O=c1c(O)c(-c2ccc(O)cc2O)oc2cc(O)cc(O)c12` it was “inactive”.
Take `Cc1cc(C2CCCCC2)n(O)c(=O)c1`: the result was inactive.
In the case of `O=C(O)c1cccnc1Nc1cccc(C(F)(F)F)c1` it was “inactive”.
In the case of `O=c1cc(N2CCOCC2)oc2c(-c3ccccc3)cccc12` it was “inactive”; in that of `CN1C(C(=O)Nc2ccccn2)=C(O)c2sccc2S1(=O)=O`, “inactive”.
In the case of `O=c1ccc2ccc(O)c(O)c2o1` it was “inactive”; in that of `C[C@H](Cc1ccc(O)c(O)c1)[C@@H](C)Cc1ccc(O)c(O)c1`, “inactive”; in that of `NNc1nncc2ccccc12`, “inactive”.
Take `N=C(N=C(N)N)N1CCOCC1`: the outcome was inactive.
As for `CCCCN(CCCC)CCC(O)c1cc2c(Cl)cc(Cl)cc2c2cc(C(F)(F)F)ccc12` (stereo not given), the result was inactive.
Regarding `CNC[C@H](O)c1ccc(O)c(O)c1`, the compound was classed as inactive.
In the case of `COc1cc(OC)c(C(=O)CCCN2CCCC2)c(OC)c1` it was “inactive”; in that of `NC(=NCc1ccccc1)NC(=O)c1nc(Cl)c(N)nc1N`, “inactive”.
In the case of `Cc1cccc(C#Cc2ccccc2)n1` it was “inactive”; in that of `COc1ccccc1N1CCN(CCN(C(=O)C2CCCCC2)c2ccccn2)CC1`, “inactive”; in that of `CC(C)c1ccc2c(c1)c(SC(C)(C)C)c(CC(C)(C)C(=O)O)n2Cc1ccc(Cl)cc1`, “inactive”.
In the case of `CC1(C)C(=O)N(CCN2CCC(C(=O)c3ccc(F)cc3)CC2)c2ccccc21` it was “inactive”.
In the case of `O=C(O)c1cc(=O)c2c(OCC(O)COc3cccc4oc(C(=O)O)cc(=O)c34)cccc2o1`, the result was inactive.
